Measured values: PubChem BioAssay AID1159580 (chemical genetic matrix, 2015)
Screen size: about 5,500 compounds; about 2,000 (36%) were called active. Roughly 18% stayed inconclusive and do not appear here. Cut-off read from the data, not from the text of the source: active = normalized growth mostly below about 0.91 (no sharp cut-off); inconclusive = no clear call, values can overlap the other calls; inactive = mostly above about 0.92. The list shows a part of the results.

Assay: chemical genetic growth profiling, strain panel (AID 1159580);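 note: tested at 20 µM; growth read once vehicle control cultures reached saturation at 30 °C; 1 = growth at the plate median or of vehicle wells; lower values mean less growth of the strain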
Settings: growth OD

Measured: normalized growth

CC1(C)O[C@@H]2CC3C4C[C@H](F)C5=CC(=O)C=CC5(C)C4C(O)CC3(C)[C@]2(C(=O)CO)O1 (some centres undefined)
inactive: S. cerevisiae deletion strains, locus YKL009W, strain mrt4, hits give low values 0.996 | S. cerevisiae deletion strains, locus YKL068W, hits give low values 0.992 | S. cerevisiae deletion strains, locus YKL085W, strain MDH1 (second series), hits give low values 1.01 | S. cerevisiae deletion strains, locus YKL085W, strain MDH1, hits give low values 1.01 | S. cerevisiae deletion strains, locus YKL160W, strain elf1, hits give low values 0.967 | S. cerevisiae deletion strains, locus YKL190W, strain CNB1, hits give low values 1.01 | S. cerevisiae deletion strains, locus YKR001C, strain vps1, hits give low values 1.01 | S. cerevisiae deletion strains, locus YKR026C, strain gcn3, hits give low values 0.988 | S. cerevisiae deletion strains, locus YKR091W, strain srl3, hits give low values 0.985 | S. cerevisiae deletion strains, locus YLL001W, strain dnm1, hits give low values 0.978 | S. cerevisiae deletion strains, locus YLL026W, hits give low values 1.02 | S. cerevisiae deletion strains, locus YLL041C, strain sdh2, hits give low values 0.981 | S. cerevisiae deletion strains, locus YLR027C, strain aat2, hits give low values 0.992 | S. cerevisiae deletion strains, locus YLR039C, strain RIC1, hits give low values 0.995 | S. cerevisiae deletion strains, locus YLR058C, strain SHM2, hits give low values 1.02 | S. cerevisiae deletion strains, locus YLR102C, strain apc9, hits give low values 0.981 | S. cerevisiae deletion strains, locus YLR113W, strain HOG1, hits give low values 1.04 | S. cerevisiae deletion strains, locus YLR221C, strain rsa3, hits give low values 1.02 | S. cerevisiae deletion strains, locus YLR258W, strain gsy2, hits give low values 0.984 | S. cerevisiae deletion strains, locus YLR262C, strain YPT6 (second series), hits give low values 0.969 | S. cerevisiae deletion strains, locus YLR262C, strain YPT6, hits give low values 1 | S. cerevisiae deletion strains, locus YLR268W, strain sec22, hits give low values 1.01 | S. cerevisiae deletion strains, locus YLR320W, strain mms22, hits give low values 0.981 | S. cerevisiae deletion strains, locus YLR330W, strain CHS5, hits give low values 1.02 | S. cerevisiae deletion strains, locus YLR342W, strain FKS1 (second series), hits give low values 1 | S. cerevisiae deletion strains, locus YLR342W, strain FKS1, hits give low values 0.978 | S. cerevisiae deletion strains, locus YLR357W, strain rsc2, hits give low values 0.933 | S. cerevisiae deletion strains, locus YLR370C, strain arc18, hits give low values 0.981 | S. cerevisiae deletion strains, locus YLR371W, strain rom2, hits give low values 0.988 | S. cerevisiae deletion strains, locus YLR384C, strain iki3, hits give low values 0.992 | S. cerevisiae deletion strains, locus YLR418C, strain cdc73, hits give low values 0.977 | S. cerevisiae deletion strains, locus YML016C, strain PPZ1, hits give low values 1.02 | S. cerevisiae deletion strains, locus YML032C, strain rad52, hits give low values 0.979 | S. cerevisiae deletion strains, locus YML120C, strain ndi1, hits give low values 1 | S. cerevisiae deletion strains, locus YML124C, strain tub3, hits give low values 0.992 | S. cerevisiae deletion strains, locus YMR058W, strain fet3, hits give low values 1.01 | S. cerevisiae deletion strains, locus YMR078C, strain ctf18, hits give low values 1 | S. cerevisiae deletion strains, locus YMR125W, strain sto1, hits give low values 0.979 | S. cerevisiae deletion strains, locus YMR129W, hits give low values 1.01 | S. cerevisiae deletion strains, locus YMR205C, strain PFK2, hits give low values 0.981 | S. cerevisiae deletion strains, locus YMR223W, strain ubp8, hits give low values 0.996 | S. cerevisiae deletion strains, locus YMR231W, strain pep5, hits give low values 0.978 | S. cerevisiae deletion strains, locus YMR263W, strain SAP30, hits give low values 1.02 | S. cerevisiae deletion strains, locus YMR307W, strain GAS1, hits give low values 1.07 | S. cerevisiae deletion strains, locus YNL067W, strain RPL9B, hits give low values 1.03 | S. cerevisiae deletion strains, locus YNL071W, strain lat1, hits give low values 0.987 | S. cerevisiae deletion strains, locus YNL153C, strain GIM3, hits give low values 1.03 | S. cerevisiae deletion strains, locus YNL183C, strain NPR1, hits give low values 0.953 | S. cerevisiae deletion strains, locus YNL209W, strain ssb2, hits give low values 0.974 | S. cerevisiae deletion strains, locus YNL233W, strain BNI4, hits give low values 1.02 | S. cerevisiae deletion strains, locus YNL248C, strain rpa49, hits give low values 0.927 | S. cerevisiae deletion strains, locus YNL250W, strain rad50, hits give low values 0.993 | S. cerevisiae deletion strains, locus YNL271C, strain bni1, hits give low values 0.97 | S. cerevisiae deletion strains, locus YNL298W, strain CLA4, hits give low values 0.988 | S. cerevisiae deletion strains, locus YNL307C, strain MCK1, hits give low values 0.98 | S. cerevisiae deletion strains, locus YNL322C, strain KRE1 (second series), hits give low values 0.963 | S. cerevisiae deletion strains, locus YNL322C, strain KRE1, hits give low values 1.01 | S. cerevisiae deletion strains, locus YNR049C, strain mso1, hits give low values 0.974 | S. cerevisiae deletion strains, locus YNR052C, strain pop2, hits give low values 0.993 | S. cerevisiae deletion strains, locus YOL006C, strain TOP1, hits give low values 1.01 | S. cerevisiae deletion strains, locus YOL012C, strain htz1 0.907 | S. cerevisiae deletion strains, locus YOL147C, strain pex11, hits give low values 0.992 | S. cerevisiae deletion strains, locus YOR001W, strain rrp6, hits give low values 1.01 | S. cerevisiae deletion strains, locus YOR061W, strain CKA2, hits give low values 1.02 | S. cerevisiae deletion strains, locus YOR069W, strain VPS5, hits give low values 1.01 | S. cerevisiae deletion strains, locus YOR070C, strain gyp1, hits give low values 0.984 | S. cerevisiae deletion strains, locus YOR080W, strain dia2, hits give low values 0.977 | S. cerevisiae deletion strains, locus YOR083W, strain WHI5, hits give low values 0.918 | S. cerevisiae deletion strains, locus YOR106W, strain vam3, hits give low values 0.976 | S. cerevisiae deletion strains, locus YOR136W, strain idh2, hits give low values 0.994 | S. cerevisiae deletion strains, locus YOR144C, strain elg1, hits give low values 0.984 | S. cerevisiae deletion strains, locus YOR184W, strain ser1, hits give low values 0.982 | S. cerevisiae deletion strains, locus YOR231W, strain MKK1, hits give low values 1.02 | S. cerevisiae deletion strains, locus YOR265W, strain rbl2, hits give low values 1.01 | S. cerevisiae deletion strains, locus YOR270C, strain vph1, hits give low values 0.955 | S. cerevisiae deletion strains, locus YOR290C, strain snf2, hits give low values 0.964 | S. cerevisiae deletion strains, locus YOR316C, strain cot1, hits give low values 0.983 | S. cerevisiae deletion strains, locus YPL051W, strain arl3, hits give low values 0.981 | S. cerevisiae deletion strains, locus YPL055C, strain LGE1, hits give low values 1.04 | S. cerevisiae deletion strains, locus YPL078C, strain atp4, hits give low values 0.977 | S. cerevisiae deletion strains, locus YPL106C, strain sse1, hits give low values 0.95 | S. cerevisiae deletion strains, locus YPL240C, strain hsp82, hits give low values 0.992 | S. cerevisiae deletion strains, locus YPL256C, strain CLN2, hits give low values 1.03 | S. cerevisiae deletion strains, locus YPR119W, strain clb2, hits give low values 0.987 | S. cerevisiae deletion strains, locus YPR141C, strain kar3, hits give low values 0.996 | S. cerevisiae deletion strains, locus YPR163C, strain tif3, hits give low values 0.988 | S. cerevisiae deletion strains, locus YPR167C, strain met16, hits give low values 0.987 | S. cerevisiae deletion strains, strain wtn01, hits give low values 0.984 | S. cerevisiae strains, strain wild type, hits give low values 1.02
